Bioassay records deposited in PubChem by Columbia University Molecular Screening Center.
IL1B NFkB inh: inhibitors of IL-1B driven NFkB p65 nuclear import, primary screen, imaging, HUVEC, IL-1B stimulus, high-content imaging | inhibition, % at 2 µM | HUVEC IL-1B NFkB p65 nuclear translocation imaging | AID 796, 2007 | 0.43% of 94,000 active;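 active = inhibition above about 30% together with a positive call from visual inspection of the well image, limit read from the data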;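 note: nuclear over cytoplasmic p65 intensity ratio measured by imaging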
TNFa cytotox: cytotoxicity in TNFa-stimulated HUVEC, primary screen, cytotoxicity control for VCAM1 expression modulator project, imaging, Hoechst nuclei count | AID 848, 2007 | cell count reduction, % at 2 µM | HUVEC TNFalpha-stimulated, Hoechst cell count | 0.17% of 93,000 active;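 active = cell count reduction exceeding the screen mean by over 5 SD, scaled to untreated wells per plate, cut at about 78% in these data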;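 note: cells counted after 24 h of TNF alpha exposure following the 1 h pretreatment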
E-sel TNF inh: E-selectin induction blockers in HUVEC – imaging, immunofluorescence, high content, primary screen | HUVEC TNFa-induced E-selectin immunofluorescence | inhibition, % at 2 µM | 0.71% of 120,000 active;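 active = inhibition above the batch mean plus 3 SD, and confirmed as a hit on visual image review, cut at about 43% in these data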
IL1B NFkB pot: enhancers of NFkB p65 translocation in HUVEC – imaging, IL-1B stimulus, high-content imaging, primary screen | activation, % at 2 µM | 0.3% of 94,000 active | HUVEC IL-1B NFkB p65 nuclear translocation imaging;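 active = activation above 40%, about the mean plus 3 SD, also judged a hit on visual image review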;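 note: percent activation is computed from the nuclear over cytoplasmic p65 intensity ratio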
VCAM1 TNFa inh: inhibitors of TNFa-induced VCAM1 expression, primary screen, imaging, HUVEC, TNFa stimulus, immunofluorescence; HUVEC TNFa-induced VCAM-1 immunofluorescence, high-content imaging; inhibition, % at 2 µM; 0.48% of 95,000 active;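 active = inhibition above the batch mean plus 3 SD, with images confirmed as a hit by eye, cut at about 37% in these data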
HUVEC tox IL1B: cytotoxicity in IL-1B stimulated HUVEC, primary screen, cytotoxicity control for IL-1B NFkB translocation project, imaging, Hoechst nuclear count, IL-1B stimulus; HUVEC cell count loss; cell count reduction, % at 2 µM; 0.41% of 94,000 active; AID 845, 2007;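 active = cell count reduction more than 3 SD above the screen-wide mean, cut at about 70% in these data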
Large screens that a line does not name were inactive. Only some compounds are listed: those with a hit (about 1.7% of all), similar ones and a draw of the others.

O=C(NCN1CCCCC1)c1cnccn1	HUVEC tox IL1B 90
Cc1cc(C)cc(OCc2nnc(SCC(=O)N3CCN(c4ccccc4)CC3)o2)c1	VCAM1 TNFa inh 100 (no result: TNFa cytotox)
CCCCC(=O)NC(=S)Nc1nnn(CCC)n1	none (no result: IL1B NFkB inh, TNFa cytotox, IL1B NFkB pot, VCAM1 TNFa inh, HUVEC tox IL1B)
COc1ccc(C2C3=C(CC(C)(C)CC3=O)Nc3c2c(=O)[nH]c(=O)n3Cc2ccccc2)cc1 (stereo not drawn)	IL1B NFkB pot 102
COC(=O)c1c(-c2ccccc2)csc1NC(=O)c1ccco1	E-sel TNF inh 71
CSCC[C@H](NC(=O)c1nn(C)c(=O)c2ccccc12)c1nc2ccccc2[nH]1	none
Cc1cc(C)cc(OCC(=O)Nc2cccc(C(=O)O)c2)c1	none
COc1ccc(CCN2C(=O)CS/C2=N/NC(=O)c2ccccc2F)cc1OC	none (no result: IL1B NFkB inh, TNFa cytotox, IL1B NFkB pot, VCAM1 TNFa inh, HUVEC tox IL1B)
CCN(CC)CCNC(=O)CS(=O)Cc1nc(-c2ccc(Cl)cc2)oc1C (stereo not drawn)	none (no result: E-sel TNF inh)
O=S(=O)(Nc1ccc(-n2cccc2)cc1)c1ccccc1	VCAM1 TNFa inh 40
CC(=Nc1cccc(O)c1)c1sc2ccccc2c1O	IL1B NFkB inh 53
COc1ccc(C2CC(=O)c3cnn(-c4nc(C)cc(C)n4)c3C2)cc1 (stereo not drawn)	none (no result: IL1B NFkB inh, TNFa cytotox, IL1B NFkB pot, VCAM1 TNFa inh, HUVEC tox IL1B)
CCN(/N=C/c1ccc(Cl)cc1)c1cc(=O)n(C)c(=O)[nH]1	E-sel TNF inh 62 (no result: IL1B NFkB inh, TNFa cytotox, IL1B NFkB pot, VCAM1 TNFa inh, HUVEC tox IL1B)
CCC(C)c1ccccc1OCCn1ccnc1 (stereo not drawn)	none (no result: IL1B NFkB inh, TNFa cytotox, IL1B NFkB pot, VCAM1 TNFa inh, HUVEC tox IL1B)
Cc1cc(-c2ccccc2)n(-c2ccc(C(N)=O)cc2)n1	none (no result: IL1B NFkB inh, TNFa cytotox, IL1B NFkB pot, VCAM1 TNFa inh, HUVEC tox IL1B)
Cc1cc(C)cc(OCC(=O)Nc2nonc2NC(=O)COc2cc(C)cc(C)c2)c1	VCAM1 TNFa inh 78
COc1ccc2[nH]cc(C(=O)CN3CCN(C/C=C/c4ccccc4)CC3)c2c1	IL1B NFkB inh 36
CC(C)(C)SCCNC(=O)CN(c1ccc(F)cc1)S(C)(=O)=O	TNFa cytotox 79, VCAM1 TNFa inh 90 (no result: E-sel TNF inh)
Cc1nc2ccc(NC(=O)C3CCN(S(=O)(=O)c4cccs4)CC3)cc2s1	E-sel TNF inh 72
CCCCSc1nc(C)cc(SCC(=O)N/N=C/c2cccc(OC)c2O)n1	VCAM1 TNFa inh 44
COc1ccccc1CC1(C)NC(=O)N(CC(=O)N2CC(C)OC(C)C2)C1=O (stereo not drawn)	E-sel TNF inh 87
CCN(C(=O)CSc1nnc(-c2ccc(Cl)cc2)n1C)C1CCS(=O)(=O)C1 (stereo not drawn)	none (no result: IL1B NFkB inh, TNFa cytotox, IL1B NFkB pot, VCAM1 TNFa inh, HUVEC tox IL1B)
CCCCn1c(CNC(=O)C23CC4CC(CC(C4)C2)C3)nnc1SC(C)CC (stereo not drawn)	none (no result: IL1B NFkB inh, TNFa cytotox, IL1B NFkB pot, VCAM1 TNFa inh, HUVEC tox IL1B)
CC(=O)N1CCC2(CC1)C(C#N)=C(N)Oc1c2sc2nc(C)cc(C)c12	none (no result: IL1B NFkB inh, TNFa cytotox, IL1B NFkB pot, VCAM1 TNFa inh, HUVEC tox IL1B)
COc1ccc(-c2cn3ccc4ccccc4c3n2)cc1	IL1B NFkB pot 40
O=C1CCC(C(=O)N2CCC(CO)(Cc3ccc(Cl)cc3)CC2)=NN1	none (no result: IL1B NFkB inh, TNFa cytotox, IL1B NFkB pot, VCAM1 TNFa inh, HUVEC tox IL1B)
O=C(CSc1nc2ccccc2c(=O)[nH]1)Nc1ccc(S(=O)(=O)N2CCCC2)cc1	IL1B NFkB inh 31
Cc1cc(NC(=O)CSc2nnc3c4c(C)c(C)sc4ncn23)no1	E-sel TNF inh 69
Cc1cc(C(=O)NNC2CC(=O)N(c3ccc4ccccc4c3)C2=O)c(C)o1 (stereo not drawn)	none (no result: IL1B NFkB inh, TNFa cytotox, IL1B NFkB pot, VCAM1 TNFa inh, HUVEC tox IL1B)
Cc1ccnc(N(C(=O)c2cccs2)C(=O)c2cccs2)c1	none
C[N+]1(CC(=O)Nc2ccc(F)cc2)CCN(C(=O)c2ccco2)CC1	none
CC(=O)Nc1ccc(S(=O)(=O)N2C3CCCC2CC(NC(=O)C2CCCCC2)C3)cc1 (stereo not drawn)	none
Clc1ccc(-c2nnc3sc(-c4ccc(Br)o4)nn23)cc1	none
C=CCNS(=O)(=O)c1nc(C)c(Cl)c(C)c1C#N	E-sel TNF inh 78.5 (no result: IL1B NFkB inh, TNFa cytotox, IL1B NFkB pot, VCAM1 TNFa inh, HUVEC tox IL1B)
COc1ccc(C2C(C#N)=C(SCC(=O)Nc3ccc(C)cc3)NC3=C2C(=O)CC(C)(C)C3)cc1 (stereo not drawn)	E-sel TNF inh 66 (no result: IL1B NFkB inh, IL1B NFkB pot, HUVEC tox IL1B)
CCOc1ccc2ccccc2c1/C=N/n1cncn1	VCAM1 TNFa inh 88.5
O=C1NC2(CCCCC2)C(=O)N1Cc1ccc([N+](=O)[O-])cc1	none (no result: IL1B NFkB inh, TNFa cytotox, IL1B NFkB pot, VCAM1 TNFa inh, HUVEC tox IL1B)
CCNC(=O)NC(=O)COC(=O)CCCc1nc2ccccc2s1	none (no result: IL1B NFkB inh, TNFa cytotox, IL1B NFkB pot, VCAM1 TNFa inh, HUVEC tox IL1B)
C/C(=C\c1ccccc1)CN1CCC(C(=O)N2CCC(C)CC2)CC1	IL1B NFkB pot 46.0
Cc1ccc(N(C)C(=O)N2CCN(c3ccccn3)CC2)cc1	IL1B NFkB pot 67 (no result: E-sel TNF inh)
CCOC(=O)c1ccc(NC(=S)NCC(O)c2ccccc2)cc1 (stereo not drawn)	E-sel TNF inh 73 (no result: TNFa cytotox)
CCOCC(=O)Nc1c(C(=O)OCC)oc2ccccc12	none
COc1ccc(NC(=O)Cn2nc(C(F)(F)F)c3c2CCCC3)c(OC)c1	none
O=C(CN1CCC(n2nnc3cc(F)ccc32)CC1)Nc1ccc2c(c1)CCC2	none
O=C(CSc1nnc(Cn2nnc(-c3ccccc3)n2)n1-c1ccccc1)Nc1ccc(F)cc1	IL1B NFkB inh 99, HUVEC tox IL1B 90
COc1ccc(OCC(=O)N/N=C2\CCc3ccccc32)cc1	IL1B NFkB inh 53
CC(OC(=O)c1ccco1)C(=O)NC1CCCCC1 (stereo not drawn)	E-sel TNF inh 86
O=Cc1ccc(OCc2ccccn2)cc1	E-sel TNF inh 45
